# Several values for one entry are separate records, joined by “and”; a condition that tells them apart may be missing. Equal entries are not always repeated. For some assays here: Measured potencies and affinities stand elsewhere. Activity calls are given as the source filed them. Rule as the data show it, unless noted: active = parasite load remaining mostly below about 12% (no sharp cut-off); inactive = mostly above about 10%.
# Columns and labels:
# [1] = EMT-state selective cytotoxicity in co-culture – imaging, PC-3E GFP, TEM4-18 mCherry, primary screen (AID 1345086;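 active = compounds killing one labelled cell type while sparing the other, by normalised counts and ratio limits, not self-fluorescent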;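 as to all read-outs here: cells exposed to compound for 72 h before imaging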;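 as to red/green cell ratio (normalised): normalised mesenchymal count divided by normalised epithelial count so high means epithelial killing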); conditions: PC-3E GFP / TEM4-18 mCherry co-culture, imaging cell counts, at 1 µM; for red/green cell ratio (normalised): actives lie on both sides
# [2] = tested on: Aerobactin synthetase IucA (Klebsiella pneumoniae hvKP1); test: IucA enzyme inhibition, primary screen, biochemical, Spectrum library (AID 1346200; call rule not given here;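 also: 100% = wells without compound and 0% = wells lacking enzyme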); conditions: malachite green pyrophosphate, A620, at 8 µM, stronger effect = lower value
# [3] = blockers of polyQ-driven CASP3 activation – cell-based (AID 1583); conditions: polyglutamine-induced caspase-3 activation, cell assay; stronger effect = higher value;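 tested at 10 µM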
# [4] = yeast 75Q aggregation reduction – 75Q-TubU reporter (AID 1593); conditions: Yeast 75Q polyglutamine aggregation reporter
# [5] = restoration of touch response, mutant HTT neurons – whole organism, C. elegans mechanosensory neurons, N-terminal huntingtin (AID 1599); conditions: C. elegans polyQ-huntingtin mechanosensory neurons, stronger effect = higher value
# [6] = blockers of cytochrome c efflux from mitochondria – biochemical, purified mitochondria (AID 1603); conditions: stronger effect = lower value;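 also: mouse liver mitochondria challenged with calcium chloride; signal normalized to the plate average as 100%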
# [7] = polyglutamine aggregate formation blockers (AID 1604); conditions: polyglutamine-induced protein aggregation inhibition assay; stronger effect = higher value; tested at 2.5 µM
# [8] = glutamate transport activators, MN-1 cells, MN-1 cell line (AID 1612); conditions: MN-1 motor neuron cells, stronger effect = higher value;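 also: tested at 1 µM final; 0% = mean of DMSO vehicle wells on each plate; positive means more glutamate uptake than control and negative means less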
# [9] = 75Q-TubH aggregate inhibition, S. cerevisiae, yeast (AID 1616); conditions: S. cerevisiae 75Q-TubH polyglutamine aggregation suppression; stronger effect = higher value
# [10] = P. berghei load reduction in hepatocytes – cell-based, HepG2, luciferase luminescence, HepG2 viability, primary screen (AID 624349);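 also: 100% = mean of DMSO negative control wells on the same plate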; conditions: P. berghei liver stage in HepG2, luciferase luminescence, concentration not given here; parasite load remaining: stronger effect = lower value; viability: measured here: HepG2 viability without parasites
# [11] = viability loss with induced miR-34 in A549 – imaging, A549 dox-inducible miR-34, nuclei and caspase counts, primary screen (AID 1347080;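 active = compounds whose cell count with miR-34 switched on is under 0.7 times the count with it off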); conditions: A549 miR-34 inducible, Hoechst nuclei count, 48 h
# [12] = molecular target: Mitogen-activated protein kinase 7 (Homo sapiens) (UniProt Q13164); test: Gal4-ERK5 driven luciferase induction – cell-based, HTS, primary screen (AID 1508626;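 active = luciferase signal above three times the same-plate solvent-only control wells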;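 also: luciferase driven by Gal4-ERK5 fusion binding five Gal4 sites before minimal TATA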); conditions: HeLa Gal4-ERK5 transactivation, 18 h, at 5 µM, stronger effect = higher value
# [13] = galactose survival enhancers in mitochondrial complex I cybrids – cell-based, galactose medium, ATP luminescence, primary screen (AID 1645843;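 active = z-score of at least 1.8 in each of two replicates, scored against plate mean and spread of sample wells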;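 also: positive z means more ATP and so rescue of galactose-driven cybrid death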); conditions: complex I mutant cybrid cells, 72 h, stronger effect = higher value
# [14] = measured here: epithelial PC-3E GFP cell survival
# [15] = measured here: mesenchymal TEM4-18 mCherry cell survival
# [16] = counts scaled to control wells, 1 = unselective
# [17] = measured here: relative caspase fold change +Dox/-Dox
# [18] = measured here: total cells with miR-34 induction, stronger effect = lower value
# [19] = measured here: total cells without miR-34 induction
# Chain of Mitogen-activated protein kinase 7 (Homo sapiens) (Q13164 whole entry, looked up, the tested form may be a part): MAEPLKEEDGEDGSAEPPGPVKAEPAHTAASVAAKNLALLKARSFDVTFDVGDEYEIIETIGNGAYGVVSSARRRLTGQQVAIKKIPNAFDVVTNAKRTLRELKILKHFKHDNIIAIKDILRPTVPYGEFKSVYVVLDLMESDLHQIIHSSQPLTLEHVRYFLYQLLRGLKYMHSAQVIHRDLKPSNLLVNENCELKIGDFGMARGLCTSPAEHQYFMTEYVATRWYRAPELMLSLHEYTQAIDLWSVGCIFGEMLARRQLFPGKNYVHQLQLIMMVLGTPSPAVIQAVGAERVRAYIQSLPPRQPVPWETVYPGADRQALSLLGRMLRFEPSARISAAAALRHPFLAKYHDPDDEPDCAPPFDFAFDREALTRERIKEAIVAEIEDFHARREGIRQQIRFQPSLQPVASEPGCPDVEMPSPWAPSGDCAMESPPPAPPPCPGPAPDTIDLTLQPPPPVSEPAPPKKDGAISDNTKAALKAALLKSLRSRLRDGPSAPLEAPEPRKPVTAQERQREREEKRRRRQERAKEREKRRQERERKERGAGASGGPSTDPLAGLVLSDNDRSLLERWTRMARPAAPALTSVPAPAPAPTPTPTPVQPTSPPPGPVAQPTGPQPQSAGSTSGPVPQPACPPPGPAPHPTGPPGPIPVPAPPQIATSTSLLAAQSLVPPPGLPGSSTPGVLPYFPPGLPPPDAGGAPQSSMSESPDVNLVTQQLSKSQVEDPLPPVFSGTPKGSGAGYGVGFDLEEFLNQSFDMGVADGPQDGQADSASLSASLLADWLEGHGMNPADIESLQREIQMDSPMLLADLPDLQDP
Structure (SMILES),red/green cell ratio (normalised) [1],"normalised cell number [1, 14]","normalised cell number [1, 15]",activity remaining [2],"red/green cell ratio (normalised) [1, 16]",inhibition [3],score [4],rescue above control [5],cytochrome c release ratio [6],inhibition of aggregation [7],glutamate uptake change [8],aggregation suppression score [9],parasite load remaining [10],viability [10],fold change ([11]; stronger effect = lower value),"fold change [11, 17]","cell count [11, 18]","cell count [11, 19]",luciferase signal [12],z-score [13]
CC1(C)C(=O)C=C[C@@]2(C)C1C[C@@H](O)[C@]1(C)C2CC[C@@]2(C)[C@H](c3ccoc3)OC(=O)[C@H]3O[C@]321 (stereo not given in full),1.08 (inactive),0.88,0.95,88.4% (inactive),–,–,–,–,–,–,–,–,–,–,–,–,–,–,–,–
CC(=O)OC1CC[C@@]2(C)C(CCC3C2CC[C@]2(C)C(C4=CC(=O)OC4)C(OC(C)=O)CC32O)C1 (stereo not given in full),–,0.16,0.03,109% (inactive),0.21 (inactive),–,–,–,–,–,–,–,–,–,–,–,–,–,–,–
Oc1ccc2c3c1OC1[C@@H](O)CC[C@@]4(O)[C@@H](C2)N(CC2CCC2)CC[C@]314 (stereo not given in full),0.87 (inactive),1.11,0.97,103% (inactive),–,-4.48%,1.45,-8.65,0.87,52.2%,-2.6%,1.67,136% (inactive) and 45% (inactive),75.1% and 93.8%,0.892 (inactive),2.83,12000,13500,–,–
CC(=O)O[C@@H]1C[C@@]2(C)[C@H](c3ccoc3)C[C@H]3O[C@]32[C@]2(C)C(=O)C(O)=C3C(C)(C)C(=O)C=C[C@]3(C)C12 (stereo not given in full),0.93 (inactive),0.15,0.14,102% (inactive),–,–,–,–,–,–,–,–,–,–,–,–,–,–,–,–
C[N+]1(C)CCc2cc3c(cc2[C@H]1C1OC(=O)c2c1ccc1c2OCO1)OCO3 (stereo not given in full),–,1.35,1.18,129% (inactive),0.88 (inactive),–,–,–,–,–,–,–,–,–,–,–,–,–,–,–
C=CCN1CC[C@]23c4c5ccc(O)c4OC2C(=O)CC[C@@]3(O)[C@H]1C5 (stereo not given in full),1.09 (inactive),1.09,1.19,92.9% (inactive),–,-6.59%,1.27,-8.32,1.12,68.2%,-6.41%,1.13,96.1% (inactive) and 54.5% (inactive),79.4% and 88.1%,0.923 (inactive),2.03,11800,12800,–,–
C#CC1(O)CCC2C3CCC4=CC(=O)CCC4(C)C3CCC21C (stereo not given),0.77 (inactive),1.21,0.93,112% (inactive),–,4.95%,0.22,3.19,0.95,63.6%,12.9%,1.19,62% (inactive) and 21.3% (inactive),93.9% and 81%,0.935 (inactive),2.1,10400,11100,–,–
C=CCc1ccc(OC)cc1,1.02 (inactive),0.96,0.99,107% (inactive),–,–,–,–,–,–,–,–,–,–,–,–,–,–,52 AU (inactive),–
CN1CCc2cc3c(cc2[C@H]1C1OC(=O)c2c1ccc1c2OCO1)OCO3 (stereo not given in full),1.02 (inactive),0.99,1,121% (inactive),–,–,–,–,–,–,–,–,–,–,–,–,–,–,–,–
CC1OC(=O)[C@@H](C(C)C)NC(=O)C(C(C)C)OC(=O)[C@H](C(C)C)NC(=O)C(C)OC(=O)[C@@H](C(C)C)NC(=O)C(C(C)C)OC(=O)[C@H](C(C)C)NC(=O)C(C)OC(=O)[C@@H](C(C)C)NC(=O)C(C(C)C)OC(=O)[C@H](C(C)C)NC1=O (stereo not given in full),0.92 (inactive),0.32,0.29,122% (inactive),–,–,–,–,–,–,–,–,–,–,–,–,–,–,–,–
CC(C)C[C@@H](CN)CC(=O)O,1.06 (inactive),1.2,1.27,121% (inactive),–,–,–,–,–,–,–,–,133% (inactive) and 53% (inactive),88.1% and 116%,0.933 (inactive),3.45,12300,13200,–,–
CCN1C[C@@]2(COC)C3[C@@H](OC)[C@H]4[C@@H]1[C@]3(C(OC)C[C@H]2O)C1C[C@@]2(O)[C@H](OC(=O)c3ccccc3)C1[C@]4(OC(C)=O)[C@@H](O)[C@@H]2OC (stereo not given in full),1.07 (inactive),1.01,1.07,113% (inactive),–,-1.76%,0.9,-1.73,0.91,65.4%,9.78%,1.1,85.5% (inactive) and 32.5% (inactive),79.4% and 105%,0.875 (inactive),3.63,11000,12600,–,–
C[N+](C)(C)CC(=O)[O-],1.27 (inactive),1.09,1.39,124% (inactive),–,4.44%,1.09,5.21,1.34,61.8%,21.6%,0.998,57.1% (inactive) and 50.8% (inactive),76.9% and 89.4%,0.862 (inactive),4.05,11400,13200,–,–
CC(CO)NC(=O)C1C=C2c3cccc4[nH]cc(c34)C[C@H]2N(C)C1 (stereo not given in full),1.15 (inactive),0.77,0.88,98.2% (inactive),–,–,–,–,–,–,–,–,81.6% (inactive) and 59.7% (inactive),72.8% and 111%,0.895 (inactive),3.49,11100,12400,–,–
CC1[C@H](C)OC(=O)CC(O)CC(O)CC(O)CCC(O)C(O)C[C@]2(O)CC(O)C(C(=O)O)C(CC(OC3O[C@H](C)[C@@H](O)[C@H](N)[C@@H]3O)/C=C/C=C/C=C/C=C/CC/C=C/C=C/[C@H](C)[C@H]1O)O2 (stereo not given in full),1.28 (inactive),0.98,1.25,89.3% (inactive),–,3.51%,-0.11,3.77,0.93,30.3%,9.44%,0.00787,87.6% (inactive) and 108% (inactive),71.5% and 89.6%,0.841 (inactive),0.89,11200,13400,–,–
NC1C[C@H]1c1ccccc1 (stereo not given in full),1.23 (inactive),0.99,1.22,123% (inactive),–,-1.78%,0.95,2.94,0.57,-4.08%,0.89%,1.29,139% (inactive) and 41.7% (inactive),72.4% and 86.6%,0.916 (inactive),1.81,11800,12900,–,–
C=C[C@H]1CN2CC[C@H]1C[C@@H]2[C@H](O)c1ccnc2ccccc12,1.26 (inactive),0.87,1.1,125% (inactive),–,15.4%,1.55,3.43,0.96,-10.6%,4.38%,1.26,84.2% (inactive) and 28.1% (inactive),73.3% and 88.8%,0.93 (inactive),2.81,12200,13100,–,–
C=C[C@H]1CN2CC[C@H]1C[C@@H]2[C@@H](OC(=O)OCC)c1ccnc2ccc(OC)cc12,1.15 (inactive),0.67,0.77,98.2% (inactive),–,11.7%,1.24,17,1.43,70.5%,9.82%,1.15,53% (inactive),91.4%,0.94 (inactive),1.23,11100,11800,–,–
O=C1CC[C@@]2(O)[C@H]3Cc4ccc(O)c5c4C2(CCN3CC2CC2)[C@H]1O5,1.24 (inactive),1.01,1.26,104% (inactive),–,-9.29%,1.49,-6.2,1.27,61.5%,10.7%,1.53,70.5% (inactive) and 73.3% (inactive),84.7% and 132%,0.853 (inactive),4.3,11500,13400,–,–
COc1cc2c(cc1OC)[C@@H]1C(=O)c3ccc4c(c3O[C@@H]1CO2)CC(C(C)C)O4 (stereo not given in full),1.13 (inactive),0.56,0.64,114% (inactive),–,–,–,–,–,–,–,–,–,–,–,–,–,–,–,–
O=C1CCCC2C3CC(CN12)[C@@H]1CCCCN1C3 (stereo not given in full),–,0.86,0.98,119% (inactive),1.13 (inactive),–,–,–,–,–,–,–,–,–,–,–,–,–,–,–
CN1C2C[C@H](OC(=O)[C@H](CO)c3ccccc3)C[C@H]1[C@@H](O)C2,0.94 (inactive),1.1,1.03,109% (inactive),–,–,–,–,–,–,–,–,–,–,0.908 (inactive),0.859,8730,9620,–,–
Nc1ncn[nH]1,1.3 (inactive),0.82,1.07,92.7% (inactive),–,–,–,–,–,–,–,–,–,–,–,–,–,–,24 AU (inactive),–
CC[C@@]1(O)C[C@H](O[C@H]2C[C@H](N(C)C)[C@H](O)[C@H](C)O2)c2c(cc3c(c2O)C(=O)c2c(O)ccc(O)c2C3=O)[C@H]1C(=O)OC,0.85 (inactive),1.07,0.9,96.8% (inactive),–,–,–,–,–,–,–,–,–,–,–,–,–,–,32 AU (inactive),–
C=C1CC2C(CC[C@]3(C)C(=O)CCC23)[C@@]2(C)C=CC(=O)C=C12 (stereo not given in full),1.16 (inactive),1.01,1.17,121% (inactive),–,–,–,–,–,–,–,–,9.27% (inactive),99%,0.911 (inactive) and 0.833 (inactive),1 and 2.69,8770 and 9350,9630 and 11200,–,-1.42 (inactive)
C[C@@H]1O[C@@H](O[C@H]2C[C@@H](O)[C@]3(CO)C4C(CC[C@]3(O)C2)[C@@]2(O)CC[C@H](C3=CC(=O)OC3)[C@@]2(C)C[C@H]4O)[C@H](O)[C@H](O)[C@H]1O (stereo not given in full),0.13 (inactive),0.14,0.02,122% (inactive),–,78.5%,1.02,3.58,1.01,75%,-21.6%,1.24,242% (inactive) and -0.205% (inactive),38.6% and 15.3%,0.536 (active),2.2,195,364,–,–
CCC(=O)O[C@H]1CCC2C3CCC4=CC(=O)CC[C@]4(C)C3CC[C@@]21C (stereo not given in full),1.2 (inactive),1.23,1.48,108% (inactive),–,28.2%,0.18,-2.54,0.85,35.3%,14.3%,0.523,54.4% (inactive),99.7%,0.927 (inactive),4.54,10500,11300,–,–

# Reference: PubChem BioAssay
